Screen size: about 67,000 compounds; about 300 (0.45%) showed an effect of 50% or more. Many of the other results were omitted from the sample, so strong results are more common in it than they were.

Chain of Polyketide synthase Pks13 (Mycobacterium tuberculosis (strain ATCC 25618 / H37Rv)) (I6X8D2 whole entry): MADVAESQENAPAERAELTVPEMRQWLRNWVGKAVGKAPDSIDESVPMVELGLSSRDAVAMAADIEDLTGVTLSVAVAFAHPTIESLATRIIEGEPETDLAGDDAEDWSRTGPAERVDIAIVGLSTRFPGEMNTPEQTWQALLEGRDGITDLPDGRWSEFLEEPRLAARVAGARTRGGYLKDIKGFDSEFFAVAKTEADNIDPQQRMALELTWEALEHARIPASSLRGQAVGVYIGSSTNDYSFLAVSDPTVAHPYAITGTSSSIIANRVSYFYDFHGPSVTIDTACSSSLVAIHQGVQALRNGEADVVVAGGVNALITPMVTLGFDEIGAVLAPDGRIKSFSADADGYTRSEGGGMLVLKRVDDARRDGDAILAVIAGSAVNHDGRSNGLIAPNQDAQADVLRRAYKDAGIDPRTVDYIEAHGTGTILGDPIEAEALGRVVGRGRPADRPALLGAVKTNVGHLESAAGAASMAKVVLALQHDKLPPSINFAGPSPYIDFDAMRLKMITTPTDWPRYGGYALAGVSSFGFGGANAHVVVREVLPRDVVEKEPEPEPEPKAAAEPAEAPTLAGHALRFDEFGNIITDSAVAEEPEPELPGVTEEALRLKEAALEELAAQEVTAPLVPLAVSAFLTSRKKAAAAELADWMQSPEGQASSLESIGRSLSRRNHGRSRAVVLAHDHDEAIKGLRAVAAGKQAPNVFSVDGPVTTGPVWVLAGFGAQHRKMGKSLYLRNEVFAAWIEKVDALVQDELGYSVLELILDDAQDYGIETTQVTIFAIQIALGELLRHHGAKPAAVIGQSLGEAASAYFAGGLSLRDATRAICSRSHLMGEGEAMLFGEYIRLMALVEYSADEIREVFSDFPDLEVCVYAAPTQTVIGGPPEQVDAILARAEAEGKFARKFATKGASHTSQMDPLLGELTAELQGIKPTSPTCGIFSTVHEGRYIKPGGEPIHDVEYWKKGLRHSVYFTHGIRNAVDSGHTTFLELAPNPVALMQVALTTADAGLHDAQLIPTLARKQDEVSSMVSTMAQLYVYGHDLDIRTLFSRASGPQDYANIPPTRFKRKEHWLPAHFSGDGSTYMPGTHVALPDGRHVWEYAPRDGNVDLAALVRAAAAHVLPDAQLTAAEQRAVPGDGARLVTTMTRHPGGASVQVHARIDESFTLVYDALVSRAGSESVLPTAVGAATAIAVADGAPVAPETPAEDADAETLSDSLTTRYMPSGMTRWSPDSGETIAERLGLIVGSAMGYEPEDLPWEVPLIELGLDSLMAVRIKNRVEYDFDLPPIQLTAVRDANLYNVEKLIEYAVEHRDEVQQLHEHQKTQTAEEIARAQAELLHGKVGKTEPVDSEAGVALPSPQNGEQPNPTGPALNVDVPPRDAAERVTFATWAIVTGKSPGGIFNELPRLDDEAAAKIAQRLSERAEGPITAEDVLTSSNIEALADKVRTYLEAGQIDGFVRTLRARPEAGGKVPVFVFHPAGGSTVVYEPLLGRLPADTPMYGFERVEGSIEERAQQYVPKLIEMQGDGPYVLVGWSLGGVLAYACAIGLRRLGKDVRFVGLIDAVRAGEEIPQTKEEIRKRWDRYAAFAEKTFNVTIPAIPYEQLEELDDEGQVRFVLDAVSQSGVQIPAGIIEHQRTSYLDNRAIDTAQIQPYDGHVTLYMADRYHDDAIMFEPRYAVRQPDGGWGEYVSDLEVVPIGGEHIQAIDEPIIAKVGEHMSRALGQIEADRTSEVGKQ

The test concerns the target Polyketide synthase Pks13 (Mycobacterium tuberculosis (strain ATCC 25618 / H37Rv)) (UniProt I6X8D2). As to the kind of experiment: Mycobacterium tuberculosis Polyketide synthase 13 Thioesterase (PKS13). Type of test: functional. On the set-up: scale not given: in the data most compounds retested in dose-response had high values. The following applies: 30 µM.
`NC(=O)N1CCCC(C(=O)N2CCN(c3nsc4ccccc34)CC2)C1` (stereo not given): the Percent Effect was -37.1%.
`CSc1nccc(N2CCC3(CCCN(CC4CC4)C3)C2)n1` (stereo not given): the Percent Effect was -0.995%.
Under `O=C(CSc1ccccn1)N1CCN(CCO)[C@@H]2CS(=O)(=O)C[C@@H]21` stands 0.423%; under `CN(C)C(=O)CN1C[C@@H]2CC[C@H](C1)N(Cc1ccccc1OCCO)C2`, -4.8%; under `CNC(=O)CC1CC2(CCN(c3ncccn3)CC2)c2ccccc21` (stereo not given), -25.9%.
For the compound `CCOc1c(Cl)cccc1NS(=O)(=O)c1cc(C)c(C(=O)O)s1`, the Percent Effect is -18.8%.
Under `CC(=O)N1CCC(c2cc(C(F)(F)F)nc3nccn23)CC1` stands 57.5%; under `O=C(CC1CCCC1)N1C[C@H](OCc2ccncc2)[C@H]2OCCC[C@H]21`, -0.106%; under `CNC(=O)[C@@]12CCO[C@@H]1CCN(S(=O)(=O)c1ccccc1F)C2`, 16.9%.
Consider `O=C1CCCC2=C1C(c1cc(Cl)ccc1F)Nc1nonc1N2` (stereo not given), for which the Percent Effect was -14.9%.
Under `CCc1ncc2c(n1)CN(CC1CCCCO1)CC2` (stereo not given) stands 78.1%; under `O=c1[nH]c2cc3c(cc2cc1CN1CCCC1c1ccccn1)CCC3` (stereo not given), -17.3%; under `Cn1cnc(-c2nc(C(=O)NCCN3CCCC3)c3ccccn23)c1`, 18.6%.
As for `CCN(C(=O)c1cnc(-c2ccc3c(c2)OCO3)s1)C1CC1`, the Percent Effect is 28.9%.
Take `Cc1nc(C)c(CNC(=O)N2CCN(c3ccc(Cl)cn3)CC2)s1`: the Percent Effect stood at 14.6%.
As to `CN(C)c1ncnc2c1CCN(C(=O)c1cccnc1)CC2`, the Percent Effect turned out to be 61.9%.
Under `N#Cc1ccc(N2CCCC(CO)(CCOc3ccccc3)C2)nc1` (stereo not given) stands 13.8%; under `COc1ccnc(N2C[C@@H]3CC[C@H](C2)N(CC2CC2)C3)n1`, -40.5%; under `Cn1ncc2c1CN(Cc1ccc(F)cc1)CC2COCC1CC1` (stereo not given), -20.5%.
Consider `CC(=O)NC(C)C(=O)Nc1ccc(OCc2cccc(F)c2)cc1C` (stereo not given), for which the Percent Effect came to -35.8%.
Under `O=C(NC[C@]12COC[C@H]1CN(Cc1ccncc1)C2)c1ccno1` stands -9.3%.
For `Cc1ccc2nc(C(=O)N(C)[C@@H]3CC[C@@H](N4CCCC4)[C@@H]3O)cn2c1`, the Percent Effect came to 61.6%.
In the case of `CCOc1ccc(NS(=O)(=O)c2cc(C)c(C(=O)O)s2)c(C)c1`, the Percent Effect was -32.6%.
On to `Cn1nc(C2CCCN(Cc3cccs3)C2)c2nccnc21` (stereo not given), for which the Percent Effect was 13%.
Under `O=C(COCc1ccccc1Cl)N1CCN(c2ncccn2)CC1` stands 0.958%; under `COc1ccccc1N1CCC(CNS(=O)(=O)c2cccs2)C1` (stereo not given), 80.9%; under `Cc1nnc(N2CC[C@H]3C[C@@H](C(=O)NC4CCCC4)O[C@H]3C2)s1`, -27.2%.
Turning to `Cc1csc(CNc2nc3c(s2)c(C)nn3C)n1`, the Percent Effect is 24%.
On to `CCC1(CC)Cc2ccccc2-c2nc(NCCCO)[nH]c(=O)c21`, for which the Percent Effect is 88.8%.
Under `Cc1cc(NCCO)nc(-c2ccccc2O)n1` stands 19.7%; under `CCn1ncc(-c2cc(C(F)F)n3nc(CCC(=O)O)nc3n2)c1C`, 15.6%.
With `COc1ccccc1-n1c(C)cc(CNC(=O)NC(C)C)c1C`, the Percent Effect was 0.233%.
Under `CC(C)c1cc(N2CC[C@H](F)C2)n2nccc2n1` stands -11.1%.
For `Cc1noc([C@H]2COC[C@H]3CN(C(=O)Cc4ccsc4)C[C@H]32)n1`, the Percent Effect is -1.57%.
With `Cc1nc(C)n(C2CCCN(C(=O)c3ccccc3C)C2)n1` (stereo not given), the Percent Effect is -12.6%.
Under `CC(=O)NCCNC(=O)c1cnc(-c2ccc(C)cc2C)s1` stands 10.8%; under `Cc1cccc(CNc2cncc(-n3cccn3)n2)c1`, -60.2%; under `CCOCC1CN(C(=O)c2cccs2)Cc2cnn(CC3CC3)c21` (stereo not given), 80.6%.
Under `CCN1CCN(S(=O)(=O)N2CCCC2)[C@H]2CS(=O)(=O)C[C@H]21` stands -23.5%; under `Cc1cc(C2CCCCN2C(=O)c2ccsc2)nc2nccn12` (stereo not given), 84.3%.
Regarding `c1cnn(CCCO[C@@H]2CC[C@H]3[C@H]2OCCN3CC2CC2)c1`, the Percent Effect was -15.8%.
Under `Cn1cc(NC(=O)c2cc[nH]n2)cc(Cl)c1=O` stands 70.5%.
Under `Cc1cc(OCc2cccc(F)c2)ccc1NC(=O)C(C)NC(N)=O` (stereo not given) stands -1.33%; under `CC(C)c1cc(C(=O)N2CCN(CC3CC3)[C@@H]3CS(=O)(=O)C[C@@H]32)on1`, -6.23%; under `CCc1noc(CNc2ccc(CC(=O)N3CCSCC3)cc2)n1`, -12.3%.
As for `Cc1cccc(-c2ccc(C(=O)NCCN(C)C3CC3)c(=O)[nH]2)c1`, the Percent Effect is -29.9%.
Under `CC1CCc2nc(O)c(C(=O)NCCCN3CCN(C)CC3)cc2C1` (stereo not given) stands 82.6%.
Under `CCOC(=O)N1CCN(C(=O)c2cc(OCC)c3ccoc3c2)CC1` stands 22.8%; under `Nc1nccnc1CC1CCCN(Cc2c[nH]c3ccccc23)C1` (stereo not given), 15.3%; under `CC(C)NC(=O)[C@@H]1CN(C(=O)C2CC2)C[C@]12Cc1ccccc1C(=O)N2`, 52.6%.
Take `CCCn1nnc(NCc2ccc(-c3ccc(Br)cc3)o2)n1`: the Percent Effect worked out at 50.3%.
For `CCc1ccc(C(O)CN2CCN(c3cccc(OC)c3)CC2)cc1` (stereo not given), the Percent Effect was 56.5%.
For `CC(C)CNC(=O)N1CC[C@@H]2CN(Cc3cccnc3)S(=O)(=O)[C@@H]2CC1`, the Percent Effect is -16.3%.
Turning to `CN1CCN(C(=O)[C@H]2C[C@@H]3CN(c4ncc(F)cn4)C[C@@H]3N2C)CC1`, the Percent Effect was -4.39%.
Take `O=C1CCCN1Cc1ncn2c1CN(C(=O)NC1CCCCC1)CCC2`: the Percent Effect was found to be 29%.
In the case of `O=c1[nH]c(NC2CCCC2)nc2nccc(-c3ccco3)c12`, the Percent Effect was found to be 52.1%.
Under `CSc1ncccc1C(=O)N1C[C@H]2CC[C@@H]1CN(c1cnccn1)C2` stands -2.08%.
In the case of `Cn1cc(CN2CC[C@@H]3[C@@H]2CCN3Cc2ccc3c(c2)OCO3)cn1`, the Percent Effect was -41.2%.
`O=C1C[C@H]2CC[C@@H](CN1)N2C1CCSCC1`: the Percent Effect is -1.94%.
Under `CCOc1cccc(NS(=O)(=O)c2cc(C(=O)O)cs2)c1` stands 0.586%.
Under `Cc1cccc(CN2C[C@@H]3CN(C(=O)c4ccco4)C[C@@H]3C2=O)c1` stands -32.5%; under `Cn1cncc1CN1C[C@@H]2OCCN(c3ncccn3)[C@@H]2C1`, -16.4%; under `CN1CCC(NC(=O)c2cc(Cl)cc(Br)c2O)C1=O` (stereo not given), 11.2%.
As to `Cc1noc(C)c1C(=O)N1C[C@H]2CC[C@@H]1CN(c1cnccn1)C2`, the Percent Effect worked out at -13.5%.
For the compound `COc1cc(N2C[C@@H]3COC[C@]3(COCc3ccncc3)C2)ncn1`, the Percent Effect is -5.91%.
Under `Cn1ccnc1C(=O)N1C[C@@H]2CCN(c3cnccn3)C[C@@H]2C1` stands 124%; under `NCC1[C@H]2CN(Cc3cccc(Cl)c3)C[C@@H]12` (stereo not given in full), -29.5%.
Consider `Cn1cc(CN2C[C@@H]3COC[C@@H](C(=O)N4CCCCO4)[C@@H]3C2)cn1`, for which the Percent Effect is -30.5%.
Take `CNC(=O)[C@H]1C[C@@H]2CCN(CCc3ccccc3)C[C@@H]2O1`: the Percent Effect is -653%.
Regarding `CCOc1cc(C(=O)n2cccn2)cc(OCC)c1OCC`, the Percent Effect was 21.5%.
Under `COc1ccc2c(c1)c(-c1nc(C)ncc1CN)cn2C` stands -1.61%; under `CCc1cccc(NS(=O)(=O)c2cc(C)c(C(=O)O)s2)c1`, 56.8%.
Under `Cc1cnc(N2CCC(c3ccccc3)CC2)nc1-c1ccnn1C` stands -31.6%; under `CS(=O)(=O)CCSc1n[nH]c(-c2ccc3c(c2)CCC3)n1`, 1.98%.
In the case of `COCCc1noc(-c2cn(CCc3ccccc3)nn2)n1`, the Percent Effect was determined as 62.2%.
Under `CCN1CCC(NC(=O)Cc2csc(C(C)(C)C)n2)CC1` stands -28.7%; under `CC(C)c1nccc([C@@H]2C[C@@H]3CCN(Cc4ccco4)C[C@H]3O2)n1`, -17.2%.
Consider `CNC(=O)N1C[C@H]2CC[C@@]3(N=C(c4ccccc4)NC3=O)[C@H]2C1`, for which the Percent Effect is -17.2%.
Under `Cc1ccc(CN2CC[C@H]3OCC[C@@H](C(=O)N4CCCCO4)[C@@H]3C2)o1` stands 16.9%; under `CNc1ncc(CN(C)C(=O)c2cccc(Cn3cccn3)c2)cn1`, 118%; under `Cc1ccc(CN2CC[C@@]3(O)CCN(S(=O)(=O)N(C)C)C[C@H]3C2)cc1C`, -28.6%.
As to `CN(C)S(=O)(=O)N1C[C@H]2CCC[C@@]2(COCc2cccnc2)C1`, the Percent Effect was -34%.
Under `CO[C@H]1CCN(S(=O)(=O)N(C)C)[C@@H]2CN(Cc3cccnc3)C[C@H]12` stands 12.3%.
Take `COc1ccc(OC)c(C(=O)N2C[C@H]3CC[C@@H]2CN(C)C3)c1`: the Percent Effect was 2.2%.
Under `Cc1n[nH]c(C)c1CNc1ccc(-c2nc(C3CC3)no2)cn1` stands 3.88%; under `O=C(c1ccccc1)N1C[C@@H]2CC[C@H](C1)N(S(=O)(=O)c1cccnc1)C2`, -34.5%; under `CNC(=O)[C@@]12CCCN(c3ncccn3)[C@@H]1CN(c1ncc(C)cn1)C2`, -27.3%.
Under `CNC(=O)N1CCc2cc(C(=O)NCC3CC3)c(NC(C)C)nc2CC1` stands 51.5%; under `c1ccc2c(c1)C(NC1CCCC1)CC21CCNCC1` (stereo not given), -6.43%.
With `Cc1ccoc1C(=O)N1CC[C@@H]2CN(C3CCOCC3)CCO[C@@H]2C1`, the Percent Effect is -13.2%.
Under `O=C([C@@H]1COC[C@H]2CN(C3CCOCC3)C[C@H]21)N1CCCCO1` stands 3.42%; under `O=C(c1ccco1)N1CC[C@@H]2O[C@H](COCCN3CCCC3)CC[C@@H]21`, -19.5%; under `CC1(C)OCC(CNC(=O)c2cnn(-c3cc(Cl)ccc3Cl)c2N)O1` (stereo not given), -5.14%.
Take `Cc1n[nH]c(C)c1CCC(=O)NCC1(O)CCN(c2ccccn2)C1` (stereo not given): the Percent Effect was 61.1%.
Under `COCCc1noc(-c2cn(Cc3ccccc3C)nn2)n1` stands -13.8%; under `Cc1cc(C(=O)N2C[C@@H]3COC[C@]3(c3nnc(C4CC4)o3)C2)on1`, -7.03%.
Consider `COCCN1C(=O)[C@]2(CC[C@@H]3CN(C(=O)NCC(C)C)C[C@@H]32)N=C1C`, for which the Percent Effect stood at -6.17%.
Regarding `Cc1cc(C)n(-c2cncc(NCCNC(=O)c3cccnc3)n2)n1`, the Percent Effect is 2.44%.
Turning to `CO[C@@H]1CCN(c2ncc(F)cn2)[C@@H]2CN(CC3CC3)C[C@@H]21`, the Percent Effect was -32.1%.
Turning to `Cn1cc(NC(=O)c2ccccn2)cc(Cl)c1=O`, the Percent Effect is -33.4%.
Under `CC(=O)N1CCS(=O)(=O)[C@@H]2CCN(CC(C)C)CC[C@@H]21` stands -16.8%; under `CNC(=O)N1CC[C@@H]2CN(Cc3cccc(OC)c3)S(=O)(=O)[C@@H]2CC1`, -16.2%.
Under `O=C(NCc1ccccc1)c1nnc2ccc(N3CCOCC3)cc2n1` stands 50.8%; under `CCN(CC)[C@@H]1CN(Cc2cnn(C)c2)[C@@H]2COC[C@H]12`, -19.3%.
Under `CC1(C)OCC(CNC(=O)c2cnn(-c3ccc(Cl)cc3)c2N)O1` (stereo not given) stands -15.3%; under `O=C1[C@@H]2CCN(CC3CC3)C[C@@H]2OCCN1c1ccsc1`, 2.34%.
As for `O=S1(=O)C[C@@H]2[C@H](C1)N(Cc1cc(Cl)cc(Cl)c1)CCN2CC1CC1`, the Percent Effect is -18.6%.
Under `CCC[C@H]1CN(S(C)(=O)=O)C[C@@H]1NC(=O)c1ccc(COC)cc1` stands 125%.
Turning to `Cc1nccc(N2CC[C@@H]3[C@@H](CCC(=O)N3CCc3ccccc3)C2)n1`, the Percent Effect was -11%.
Under `Cn1cc(Br)c(C(=O)NCCn2cc(Br)cn2)n1` stands -18.6%.

Values taken from ChEMBL document CHEMBL3988442, “University of Dundee, Small-Polar-MMV Screening Library” (2021).
